Entries with a potency or affinity are not part of this list. Results filed as inconclusive are left out. Active and inactive are the calls of the source.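 The calls were made as follows: active = a valid curve of falling signal whose half-effect concentration is at most ten times the top tested dose; inconclusive = flat curve at 30 to 70% inhibition, or poor fit; inactive = signal rise, flat within 30%, or potency beyond limit.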
The compounds below were run against Scavenger receptor class B member 1 (Mus musculus) (UniProt Q61009) (assay: mouse SR-BI DiI-HDL uptake blockers – ldlA[mSR-BI] cells, fluorescence, cherry pick, dose response (AID 493194;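 also: CHO cells lacking LDL receptor and overexpressing mouse SR-BI; cellular uptake of fluorescently labeled HDL measured as cell fluorescence; 0% = median of neutral control wells and -100% = median of positive control wells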)). Conditions: CHO ldlA[mSR-BI] DiI-HDL uptake fluorescence, 3 h; series mostly up to 35 µM; activity change, negative = inhibition: at the top concentration.
Chain of Scavenger receptor class B member 1 (Mus musculus) (Q61009 whole entry, looked up): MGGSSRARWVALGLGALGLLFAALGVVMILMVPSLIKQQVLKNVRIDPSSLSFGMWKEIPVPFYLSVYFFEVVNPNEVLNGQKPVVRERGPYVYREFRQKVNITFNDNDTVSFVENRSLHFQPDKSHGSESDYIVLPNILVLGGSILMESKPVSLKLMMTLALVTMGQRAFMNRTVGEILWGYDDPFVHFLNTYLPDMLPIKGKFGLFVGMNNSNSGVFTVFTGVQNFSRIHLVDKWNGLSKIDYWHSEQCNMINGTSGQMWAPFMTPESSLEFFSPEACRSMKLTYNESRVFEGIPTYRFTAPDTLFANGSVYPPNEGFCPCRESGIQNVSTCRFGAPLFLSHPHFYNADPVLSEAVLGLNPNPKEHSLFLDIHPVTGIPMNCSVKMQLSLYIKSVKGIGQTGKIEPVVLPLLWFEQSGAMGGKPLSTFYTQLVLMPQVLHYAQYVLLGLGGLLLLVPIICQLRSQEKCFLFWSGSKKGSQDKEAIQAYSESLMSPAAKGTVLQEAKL

Activity change, negative = inhibition, inactive:
Cc1ccc(CCNC(=O)C2CCN(C(=O)c3sccc3-n3cccc3)CC2)cc1 -1.91%
Cc1cccc(NC(=O)N2C3CCCC2CC(NC(=O)C(C)(C)C)C3)c1 (stereo not drawn) 44.3%
C[C@@H]1COC(=O)[C@H](NC(=O)OCC2c3ccccc3-c3ccccc32)C/C=C\C[C@@H](CC(=O)N[C@H](CO)Cc2ccccc2)C(=O)N1 -0.07%
CC(=O)Nc1nc(-c2ccccc2)nc(-c2ccccc2OC(C)=O)n1 -22.1%
COc1ccc(S(=O)(=O)N2CCC(C(=O)NN3CCCCC3)CC2)cc1OC 4.12%
COc1ccc([C@H]2/C=C\CN(S(=O)(=O)c3ccc4ccccc4c3)[C@@H](C)C(=O)N2Cc2ccc(F)cc2)cc1 3.41%
Cc1ccc(/C=C/C(=O)Nc2sc3c(c2C#N)CCCC3)o1 -15%
COc1ccc(-c2nnn(CC(=O)N(CC(=O)NC3CCCC3)c3cccc(C)c3)n2)cc1OC -20.7%
CC(=O)Nc1cc(NC(C)=O)cc(C(=O)OCC(=O)N(c2ccccc2)C2CCS(=O)(=O)C2)c1 (stereo not drawn) 29%
c1ccc(COn2c(-c3ccccc3)nc3c2CCc2nonc2-3)cc1 -12.6%
CCOc1ccc(NC(=O)CN2CCN(CC(=O)Nc3ccc(Cl)c(C(F)(F)F)c3)CC2)cc1 82%
CC(=O)NCCC1CCN(C(=O)c2cc(COc3ccc(C)nc3)on2)CC1 7.7%
CN(C(=O)COC(=O)c1c[nH]c(=O)[nH]c1=O)C1CCCCC1 50.6%
O=C(c1ccc(S(=O)(=O)NCc2ccco2)cc1)N1CCN(Cc2ccccc2)CC1 -36.1%
Cc1ccc2nc(-c3ccccc3)cc(C(=O)N3CCN(c4ccccc4O)CC3)c2c1 -7.75%
COc1cccc2c1cc1c(=O)n(CC(=O)N3CCN(c4cccc(C)c4C)CC3)nc(C)n12 26.3%
CC(C)OC(=O)c1cccc(C(=O)Nc2cccc(NC(=O)c3cccc(C(=O)OC(C)C)n3)n2)n1 4.41%
CN(Cc1ccccc1N1CCCC1)C(=O)c1cc2cc(Cl)ccc2o1 -17%
N#Cc1ccc(C(=O)N2CCC3CC2c2cc(-c4ccc(F)cc4)ccc23)cc1 (stereo not drawn) 4.03%
CCc1cc2c(=O)c(-c3ccc4c(c3)OCCO4)coc2cc1OS(C)(=O)=O -7.65%
O=C(Nc1ccc(-c2csc(Nc3cccc(C(F)(F)F)c3)n2)cc1)c1cccc(C(F)(F)F)c1 5.91%
CN(C(=O)c1ccc2c(c1)CCN2S(C)(=O)=O)c1ccccc1 -0.242%
CCOCCOC(=O)c1[nH]c2c(c1C)C(=O)CC(c1cccs1)C2 (stereo not drawn) -16.7%
O=C(c1cccc(Cl)c1)N1CCC2CC1c1cc(-c3ccccc3)ccc12 (stereo not drawn) -5.35%
COC(=O)/C=C/c1ccc2c(c1)S(=O)(=O)N(c1cccc(OC)c1)[C@H]2CC(=O)OC -6.87%
COc1cc([N+](=O)[O-])ccc1NC(=O)NCC1CCN(Cc2ccc(Cl)cc2)CC1 -13%
COCCCN(C(=O)c1ccco1)c1nc(-c2ccc(OC)cc2)cs1 -38.4%
c1ccc(CCNc2nc(-c3ccncc3)nc3ccccc23)cc1 -17.9%
NC(=O)c1cc(-c2ccccc2)sc1NC(=O)CN1CCCCC1 24.3%
CCCc1cc(-c2[nH]ncc2-c2ccc(C(=O)OCC)o2)c(O)cc1O 46.8%
Cn1c(-c2ccsc2)c(-c2cccs2)c2cc(-c3ccc4cc[nH]c4c3)ccc21 -34.9%
O=C(C[C@@H]1C/C=C\C[C@H](NC(=O)OCC2c3ccccc3-c3ccccc32)C(=O)O[C@H](c2ccccc2)CNC1=O)NCCO -1.21%
O=C(NNC(=O)c1ccccc1O)c1ccc(S(=O)(=O)Nc2ccccc2)cc1 -1.35%
CC(C)(C)OC(=O)N1CSC[C@H]1C(=O)NC[C@H](CC(=O)O)c1ccc(Cl)cc1 -4.86%
CCOc1ccccc1CNC(=O)C1CCN(C(=O)c2sccc2-n2cccc2)CC1 -20.1%
Cc1ccc(Sc2nc(-c3ccccc3)nnc2C(F)(F)F)cc1 51.4%
CC(=O)c1ccc(-c2ccc(C(=O)Nc3nc(-c4ccccn4)cs3)o2)cc1 -23.5%
COc1ccc(-c2csc(N3CCN(c4cc(C)nc5ccccc45)CC3)n2)cc1OC -1.93%
